# Data reported in PMC5540273 (PLoS ONE, 2017).
# What was measured:
# Settings in all cases: concentration: 1 μM, replicates: in singlicate; n = 1
# AAK1 = system: AAK1
# ABL1-nonphosphorylated = system: ABL1-nonphosphorylated
# ABL1-phosphorylated = system: ABL1-phosphorylated
# ABL2 = system: ABL2
# ACVR1B = system: ACVR1B
# ACVR1 = system: ACVR1
# ACVR2A = system: ACVR2A
# 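Also: KINOMEscan kinase panel screen.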
SMILES,%Inh (AAK1),%Inh (ABL1-nonphosphorylated),%Inh (ABL1-phosphorylated),%Inh (ABL2),%Inh (ACVR1B),%Inh (ACVR1),%Inh (ACVR2A)
COc1ccccc1-c1ccc2c(NC(=O)C3CC3)n[nH]c2n1 [SB-711239],9%,0%,88%,0%,18%,0%,29%
Cc1c(O)cccc1Nc1ccnc2ccc(C(F)(F)F)cc12.Cl [GW466413],0%,42%,70%,43%,0%,73%,13%
Cl.O=C(Nc1cccc(-c2nn3ncccc3c2-c2ccnc(Nc3cccnc3)n2)c1)c1c(F)cccc1F [GSK312879],0%,0%,0%,21%,0%,0%,0%
Cn1cncc1-c1ccc2ncnc(Nc3ccc(OCc4ccccc4)cc3)c2c1 [GW320571],2%,0%,10%,10%,2%,22%,16%
COc1cc2ncnc(Nc3ccc4nc(-c5ccccc5)[nH]c4c3)c2cc1OC.Cl [GW282450],6%,0%,0%,5%,0%,0%,0%
O=C(Nc1n[nH]c2cc(-c3cccc(F)c3F)ccc12)C1CC1 [SB-733894],100%,45%,40%,0%,21%,24%,17%
Fc1cccc(COc2nnc(-c3ccc4c(c3)CCO4)o2)c1,26%,25%,0%,22%,0%,0%,0%
Cl.NC(=O)c1cccc(Nc2nccc(Nc3ccc(Oc4cccc(Cl)c4)c(Cl)c3)n2)c1 [GW659008],14%,0%,0%,20%,0%,29%,0%
O=S(=O)(c1ccc(-c2ccnc3[nH]ccc23)cc1)N1CCCC1 [GSK846226],60%,0%,0%,0%,0%,24%,0%
Fc1cc(Cl)ccc1Nc1ccnc2cc(-c3ccc(CN4CCCCC4)o3)ccc12 [GW560116],1%,47%,49%,14%,0%,5%,0%
O=C(Nc1ccc2c(c1)OCO2)NC1CCN(c2ccnc(Nc3ccc(F)cc3)n2)C1 (centres unmarked) [GSK1379724],12%,0%,0%,9%,0%,0%,0%
COC(=O)c1c(-c2ccccc2)c2cc(C(=O)O)ccc2c(=O)n1Cc1ccccc1,3%,77%,7%,7%,9%,0%,36%
COc1cc2nccc(Nc3ccc(NC(=O)c4ccc(C)cc4)c(O)c3)c2cc1OC.Cl [GW440132],12%,28%,0%,16%,13%,0%,0%
COc1ccc2nc(-c3cccc(C)n3)nc(Nc3ccncc3)c2c1 [GSK204919],0%,0%,0%,12%,,0%,0%
Clc1cc(Cl)cc(Nc2ccnc(Nc3cc(Cl)cc(Cl)c3)n2)c1 [GSK175726],0%,68%,51%,29%,28%,58%,0%
CCn1c(-c2ccccn2)nc2cnccc21 [SB-736398],0%,0%,4%,0%,0%,18%,0%
CN1C(=O)C(Nc2ccc(Cl)c(C(=O)O)c2)=C(c2ccc(Cl)cc2)C1=O [SB-404290],100%,21%,0%,19%,4%,12%,0%
Cl.c1ccc(-c2n[nH]cc2-c2ccnc(-c3ccc(CN4CCOCC4)cc3)c2)nc1 [GW776245],25%,62%,61%,0%,80%,7%,11%
